The test system of test [1] is DLD1. Nature of the test: cell viability (CellTiter-Glo) relative to plate median (fraction of plate median); higher = more viable cells. The following applies: 5 µM; treatment time 24 h; reporter: 7TFP. Summed up: (§1)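 On parallel plates, a Tecan F500 reader recorded either firefly luciferase or CellTiterGlo luminescence. The plates held colorectal cancer cells stably transduced with lentiviral TCF/Wnt firefly luciferase reporters (7TFP or TCF4/Wnt), seeded in 384-well format and treated 24 h later with library compounds at a final 5 µM for 24 h. Per-well signals were normalised to the plate median (webcellHTS2, additive, no log transformation), and two independent replicates were averaged.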
In general terms: ATP-based viability assays read luminescence as a measure of living cells.

The test system of test [2] is HCT116. The test is described as above. The note with it: 5 µM; treatment time 24 h; reporter: TCF4/Wnt. Summed up: as §1
The test system of test [3] is SW480. The test is described as above. The following applies: 5 µM; treatment time 24 h; reporter: 7TFP. Summed up:
as §1

Test [4] concerns DLD1. Nature of the test: TCF/Wnt firefly luciferase reporter signal relative to plate median (fraction of plate median); higher = higher Wnt reporter signal. The note with it: 5 µM; treatment time 24 h; reporter: 7TFP. Summed up:
as §1

For test [5], the system named is SW480. The test is described as above. The note with it: 5 µM; treatment time 24 h; reporter: 7TFP. Summed up:
as §1

± gives the standard deviation of the averaged measurements.

In the case of `CC1=C(C/C=C(\C)CCC[C@H](C)CCC[C@H](C)CCCC(C)C)C(=O)c2ccccc2C1=O`, the cell viability stood at 0.9945 ± 0.00071 in test [1], 0.988 ± 0.06 in test [2] and 0.998 ± 0.045 in test [3]. Further, the figures for the “TCF/Wnt firefly luciferase reporter signal” value in test [4] and in test [5] were 0.819 ± 0.03 and 0.92 ± 0.064, respectively.
Turning to `C[N+](C)(C)CCOC(N)=O`, the cell viability was 0.994 ± 0.023 in test [1], 1.15 ± 0.057 in test [2] and 0.9925 ± 0.0078 in test [3]. Further, the “TCF/Wnt firefly luciferase reporter signal” value came to 1.13 ± 0.14 in test [4] and 0.847 ± 0.064 in test [5].
The corresponding values for `N=C(N)NC(=N)Nc1ccccc1` are 0.96 ± 0.014, 0.969 ± 0.034, 0.958 ± 0.021, 0.946 ± 0.052 and 0.99 ± 0.015.
The corresponding values for `C=CCSCC1Nc2cc(Cl)c(S(N)(=O)=O)cc2S(=O)(=O)N1` (stereo not given) are 1.07 ± 0.042, 1.11 ± 0.085, 1.03 ± 0.021, 1.06 ± 0.071 and 1.02 ± 0.028.
Turning to `Nc1ccc(S(=O)(=O)Nc2ccccn2)cc1`, the cell viability in test [1] turned out to be 0.971 ± 0.11; in test [2] it was 0.949 ± 0.067; in test [3], 0.981 ± 0.055. The “TCF/Wnt firefly luciferase reporter signal” value in test [4] amounted to 1.12 ± 0.028; in test [5], 0.915 ± 0.076.
In the case of `CCN(CC)CCOC(=O)C(c1ccccc1)C1CCCCC1` (stereo not given), the cell viability in test [1] was determined as 0.986 ± 0.0071; in test [2], 0.938 ± 0.13; in test [3], 0.978 ± 0.046. Moreover, the results for the “TCF/Wnt firefly luciferase reporter signal” value in test [4] and in test [5] were 0.996 ± 0.0057 and 1.05 ± 0.075, respectively.
The corresponding values for `C[C@@H]1[C@H]2[C@H](O[C@@H]3O[C@H](CO)[C@@H](O)[C@H](O)[C@H]3O)OC=C(C(=O)O)[C@H]2C[C@@H]1O` are 1.05 ± 0.035, 1.02 ± 0.1, 1.03 ± 0.014, 1.07 ± 0.1 and 1.05 ± 0.078.
The corresponding values for `Nc1ncnc2c1ncn2[C@@H]1O[C@H](COP(=O)(O)O)[C@@H](O)[C@H]1O` are 0.958 ± 0.025, 0.983 ± 0.081, 1.03 ± 0.059, 1.09 and 0.974 ± 0.12.
For `COc1ccc2cc([C@H](C)C(=O)O)ccc2c1`, the results for the cell viability in test [1], in test [2] and in test [3] were 1.02 ± 0.039, 0.981 ± 0.083 and 1.045 ± 0.0071, respectively. Moreover, the “TCF/Wnt firefly luciferase reporter signal” value came out at 0.969 ± 0.13 in test [4] and 0.941 ± 0.065 in test [5].
Consider `O=C(Oc1cc(OC(=O)c2ccccc2)c2c(c1)O[C@H](c1ccc(OC(=O)c3ccccc3)c(OC(=O)c3ccccc3)c1)[C@@H](OC(=O)c1ccccc1)C2)c1ccccc1`, for which the cell viability in test [1] worked out at 1.04 ± 0.059; in test [2], 1.065 ± 0.0071; in test [3] it was 1.06 ± 0.071. Also, the “TCF/Wnt firefly luciferase reporter signal” value in test [4] is 0.978 ± 0.046; in test [5] it was 0.972 ± 0.016.
The corresponding values for `O=c1[nH]cnc2c1ncn2[C@@H]1O[C@H](CO)[C@@H](O)[C@H]1O` [Inosin] are 0.943 ± 0.12, 0.91 ± 0.15, 0.971 ± 0.013, 0.67 ± 0.24 and 0.999 ± 0.13.
Consider `C[C@]12C=CC(=O)C=C1CC[C@@H]1[C@@H]2[C@@H](O)C[C@@]2(C)[C@H]1CC[C@]2(O)C(=O)COC(=O)CCC(=O)O`, for which the values for the cell viability in test [1], in test [2] and in test [3] were 1.02 ± 0.028, 1.01 ± 0.092 and 1.03 ± 0.014, respectively. In addition, the “TCF/Wnt firefly luciferase reporter signal” value in test [4] worked out at 1.075 ± 0.0071; in test [5], 0.969 ± 0.072.
The corresponding values for `CC(=O)O[C@@H]1C2=C(C)C=C(O2)[C@H]2O[C@]2(C)C[C@H]2C=C(C(=O)O2)[C@H](OC(C)=O)CC1[C@@]1(C)CO1` (stereo not given in full) [bipinnatin H] are 1.1 ± 0.13, 1.08 ± 0.17, 0.984 ± 0.023, 0.897 ± 0.16 and 0.7915 ± 0.0021.
The corresponding values for `CC(=O)[C@H]1CC[C@H]2[C@@H]3CC=C4C[C@@H](O)CC[C@]4(C)[C@H]3CC[C@]12C` are 1.07 ± 0.028, 0.941 ± 0.023, 0.956 ± 0.028, 1.1 ± 0.05 and 1.19 ± 0.014.

(Values after the supplement of paper PMC6522484.)
